In the library only some 9.5% were active in any assay of this set; here they are far more common.
SARS PLP yeast: SARS-CoV PLP inhibition in yeast | S. cerevisiae expressing SARS-CoV PLpro, growth rescue | Potency, µM (highest dose often 32.9 µM), for the others: at the highest dose activity, positive = growth rescue, usual class: activators | 0.19% of 330,000 active; note: 0% is about no effect; nearly all actives have a fitted effect of over 55% in size
RE007 growth inh: less growth of the S. pombe RE007 Vpr strain; S. pombe RE007 Vpr strain, BacTiter-Glo ATP luminescence, 24 h; 0.21% of 360,000 active; Potency, µM (titrated, usually from 92.2 µM), for inactives: top-dose activity change, negative = less growth, actives largely listed as inhibitors; active = well fitted falling curve with a large enough effect; inconclusive = small, poorly fitted or top-dose-only effect; inactive = no such curve, though single readings can be large or run the other way; note: % is set by controls: 0 for no effect and ±100 for the full control effect; nearly all actives have a fitted effect of over 50% in size
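Fission yeast strain RE007, carrying one chromosomally integrated HIV-1 vpr copy, was seeded at OD 0.01 in PMG+AL medium with 23 nL pinned compound. After 24 h at 30 °C and 99% humidity, viability was read by BacTiter-Glo luminescence.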
NS1 inh: influenza NS1 inhibition | Potency, µM (titrated, usually from 46.1 µM), without a hit: at the highest dose activity, positive = more growth | 0.4% of 270,000 active | AID 2326; note: actives are rising curves; nearly all actives have a fitted effect of over 50% in size
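In this qHTS, NS1 from influenza A is expressed in budding yeast, where it slows growth. Cells are switched from glucose to 2% galactose medium (pH 6.0, -URA), treated with compound, and growth recovery is read at OD600.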
Pf growth 96h: inhibits malaria parasite growth, 96 h | P. falciparum luciferase reporter growth, 96 h | Potency, µM (highest dose often 28.7 µM), for inactives: at the highest dose activity change, negative = inhibition, usual class: inhibitors | 6.9% of 320,000 active; active = well fitted inhibition curve with a large enough effect; inconclusive = small, poorly fitted or top-dose-only effect, or another doubt; inactive = no such curve, though single readings can be large or run the other way; note: % is set by controls: 0 for no effect and ±100 for the full control effect
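Readout is luminescence from an integrated firefly luciferase in P. falciparum. Red cells, 2% hematocrit and 0.05% parasitemia final, were cultured with compound through two parasite generations (96 hours) at 37 C, 5% CO2.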
Pf growth 48h: P. falciparum growth inhibition at 48 hours (one generation). Potency, µM (doses to about 28.7 µM), for inactives: at the top dose activity change, negative = inhibition, usual class: inhibitors. 5.9% of 310,000 active. AID 504832. P. falciparum luciferase growth in erythrocytes, 48 h; active = well fitted inhibition curve with a large enough effect; inconclusive = small, poorly fitted or top-dose-only effect, or another doubt; inactive = no such curve, though single readings can be large or run the other way; note: % is set by controls: 0 for no effect and ±100 for the full control effect
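Cell-based growth assay: transgenic P. falciparum expressing firefly luciferase, cultured in red cells within RPMI 1640 containing 0.5% w/v Albumax, 24 mM bicarbonate and gentamycin. A drop in luciferase activity indicates inhibition.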
* hit, by the source's call; ? = inconclusive; / = not tested or not shown; [ ] = another dose, or the depositor's remark. Unless noted, calls come from the whole dose curve. Potency is the fitted concentration of half-maximal effect.

SMILES | SARS PLP yeast | RE007 growth inh | NS1 inh | Pf growth 96h | Pf growth 48h
CCOc1ccc(CN2CCN(Cc3cccc4nonc34)CC2CCO)cc1 (stereo unspecified) | 0.7% | -14.0% | 2.1% | 14.7µM* | 17.5%
CCCCn1c(SC(C)C(N)=O)nc2cc(C(=O)OC)ccc2c1=O (stereo unspecified) | 14.3% | -0.7% | 1.7% | ? | 5.1%
Fc1ccc(-c2cc3nc4c(c(N5CCOCC5)n3n2)CCCC4)cc1 | -15.2% | -8.5% | -67.4% | -6.5% | 10.4µM*
CC(C)C[C@H]1CN(CCCC[C@H]2CNC(=O)C(=O)N2CCC2CCCCC2)C(=O)C(=O)N1CCc1ccccc1 | / | 1.8% | / | / | /
COc1ccccc1N1CCN(C2CCN(C(=O)COc3ccccc3)CC2)CC1 | -0.3% | 5.1% | 5.1% | 12.4%[5.75 µM] | 0.0%
CCc1cc(=O)oc2c(C)c(OC(C)C(=O)N3CCC[C@@H]3C(=O)O)ccc12 (stereo partly specified) | -5.1% | -0.9% | 4.7% | 0.1% | -9.4%
COc1ccc(C2CC3(CC(C)(C)NC(=S)N3)Oc3cc(O)cc(C)c32)cc1 (stereo unspecified) | 11.8% | -13.3% | 20.8% | 4.15µM* | ?
Cc1cc(/C=C2\SC(=Nc3ccccc3)NC2=O)c(C)n1-c1ccc(S(N)(=O)=O)cc1 | -16.0% | 9.0% | ? | ? | 4.15µM*
O=C(NCC1CCCO1)c1cc2ccccc2cc1O (stereo unspecified) | -5.3% | -18.7% | / | ? | ?
CN1CCN(c2ccc(NC(=O)C(C)(c3ccccc3)c3ccccc3)cc2)CC1 | -0.4% | -7.4% | -1.5% | ? | 13.1µM*
COc1ccc(S(=O)(=O)N2CCOCC2)cc1NC(=O)CSc1nnc(N)s1 | 4.5% | -12.7% | / | 6.9% | -2.2%
CCOc1cc(C2c3c(n[nH]c3C)C(=O)N2c2ccc(Br)cc2)ccc1O (stereo unspecified) | 6.5% | -8.7% | 4.1% | 13.1µM* | 7.7%
CCCCOCCCNC(=O)C[C@@H]1C[C@@]2(C(=O)OC)CCCCC=C2N(Cc2cccc3ccccc23)C1=O | / | 11.4% | / | / | /
CCNc1nc(NCC)n2c(SCC(=O)Nc3cccc(F)c3)nnc2n1 | -7.1% | 0.4% | / | -22.8% | ?
COc1ccc(S(=O)(=O)N2CCc3ccccc32)cc1C(=O)NCCc1ccccn1 | -4.2% | -1.1% | 12.4% | ? | 10.4µM*
S=C(NCCc1cccc(Cl)c1)NC1CCCCC1 | -3.6% | -10.2% | -89.3% | 27.0% | 63.2%
CCc1cc(=O)oc2c3c(cc(OCC(=O)NCCN4CCOCC4)c12)OC(C)(C)CC3 | 7.3% | -9.1% | -13.5% | 9.28µM* | ?
C(#CCN1CCOCC1)COCc1ccccc1 | -2.3% | -10.9% | -0.3% | 10.4µM* | 37.9%
CCCC(=O)NC(c1ccco1)c1cc(Cl)c2cccnc2c1O (stereo unspecified) | -27.6% | 0.0% | -170.5% | / | 11.7µM*
O=[N+]([O-])c1ccc([C@@H](Nc2ccccc2)c2ccc3cccnc3c2O)cc1 | / | / | 1.8% | / | /
O=C(O)C1Cc2ccccc2N2CCCC12 (stereo unspecified) | 0.9% | -4.1% | 0.8% | 1.85µM* | ?
O=C(NC1CCCC1)C(c1ccccc1)N(C(=O)c1ccno1)c1ccccc1 (stereo unspecified) | 1.6% | 16.7% | 9.3% | 7.38µM* | -15.0%
CCNC(=S)N1CCN(c2nc(-c3cccc(OC)c3)cs2)CC1 | 5.3% | 3.3% | 19.2% | 10.4µM* | ?
O=C(Nc1cc(Cl)ccc1O)c1snnc1-c1ccccc1 | -2.5% | -11.0% | -0.4% | 11.7µM* | ?
O=C(/C=C/c1ccc(F)cc1)NC(=S)NC1CCCCC1 | 2.7% | -7.3% | -3.8% | 3.29µM* | ?
SMILES | SARS PLP yeast | RE007 growth inh | NS1 inh | Pf growth 96h | Pf growth 48h
CC(C)CC(=O)NC(c1cccs1)c1ccc2cccnc2c1O (stereo unspecified) | -0.7% | ? | -0.2% | 403.9% | ?
CCC(COC)NCc1cn(-c2ccc(OC)cc2)nc1-c1cccc(F)c1 (stereo unspecified) | -1.5% | -26.7% | -0.4% | ? | 11.7µM*
Cc1oc2cc3oc(=O)c(CCC(=O)N4C[C@H]5C[C@@H](C4)c4cccc(=O)n4C5)c(C)c3cc2c1C | 1.2% | -8.1% | -3.8% | 2.94µM* | ?
O=C1C=C2C=CC3C[C@@]2(O1)C1CCCCN31 (stereo partly specified) | / | / | / | 2.69µM* | 12µM*
CC(C)C(=O)NNC(=O)c1cc2sccc2s1 | -1.0% | 3.1% | 1.6% | -0.3% | 54.4%
COc1ccc(N2CCN(C(=O)c3ccccc3N(C)S(=O)(=O)c3ccc(C)cc3)CC2)cc1 | -4.3% | 6.8% | -1.7% | 10.4µM* | ?
Cc1conc1NC(c1cccs1)c1ccc2cccnc2c1O (stereo unspecified) | -37.2% | / | -252.1% | 6.57µM* | 1.85µM*
CC1(C)Cc2ccccc2C(c2cc3ccccc3oc2=O)=N1 | 13.3% | -9.2% | 2.2% | ? | 8.28µM*
COc1ccc(CCNc2nc(N3CCCCC3)nc(N3CCCCC3)n2)cc1OC | -3.1% | -18.8% | -6.1%[9.22 µM] | 14.0% | 13.1µM*
Cc1cccc(NC(=O)c2ccc(C)c(S(=O)(=O)N3CCCCC3)c2)n1 | -3.7% | -23.9% | / | ? | 21.5%
CC(=O)N1CCc2cc(S(=O)(=O)CCC(=O)N(C)c3cc(C)ccc3C)ccc21 | -4.3% | -6.8% | -4.8% | ? | -15.3%
O=C(NC1CCCCC1)C(c1ccncc1)N(C(=O)c1csnn1)c1ccccc1 (stereo unspecified) | -7.1% | -8.3% | 9.1% | 16.1% | 17.0%
O=C(COc1ccccc1)NC(=S)Nc1cccc([N+](=O)[O-])c1 | -12.6% | / | 6.5% | 1.65µM* | 5.1%
O=[N+]([O-])c1ccc(N=Nc2ccc(O)cc2O)cc1 | -29.7% | 0.3% | -30.0% | 0.329µM* | /
O=c1o[nH]c(-c2ccccc2)c1-c1ccccc1 | / | 1.7% | / | / | /
CC(=O)N(CC(=O)Nc1sc(C)c(C)c1C(N)=O)Cc1ccccc1 | -1.0% | 5.5% | 2.5% | 46.8% | 6.9%
Clc1ccc(CS[C@@H](Cn2ccnc2)c2ccc(Cl)cc2Cl)cc1 | / | / | / | 2.28µM* | 5.1µM*
CCC(C)NC(=O)c1c(N)n(/N=C/c2cccnc2)c2nc3ccccc3nc12 (stereo unspecified) | -6.9% | 5.9% | -4.1% | ? | ?
COCCCNC(=O)CNC(=S)N(Cc1ccccc1)Cc1cccnc1 | 1.0% | 2.6% | / | 10.4µM* | 35.6%
Cc1cccc(-c2c3c(=O)n(C)c(=O)n(C)c3cn2-c2ccccc2O)c1 | -14.6% | -5.9% | -101.6% | 8.28µM* | 1.85µM*
COc1ccc(-c2nc3ccc(Br)cn3c2CC(C)(C)C)cc1OC | / | -18.0% | / | / | /
CCCCN(CCCC)CCNC(=O)c1ccc2nc(-c3ccccc3NC(C)=O)c(=O)[nH]c2c1 | -0.3% | 1.6% | / | 5.1% | 2.33µM*

Screens: PubChem, National Center for Advancing Translational Sciences (NCATS)
